Source: PubChem
BioA inh-1 – blocks M. tuberculosis BioA enzyme activity | purified M. tuberculosis BioA enzyme, plate reader | inhibition, % at 9.99 µM | 360,000 tested, 0.096% active | AID 602481; in the data active = inhibition above about 40%
Sa ugtP lethal – kills S. aureus RN4220 lacking UgtP; S. aureus RN4220 ugtP deletion, OD600 growth, 16 h; growth inhibition, % (concentration not given with the values); 330,000 tested, 0.54% active; AID 1259309; in the data active = growth inhibition above about 68%;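 also: plate controls were untreated wells for no effect and antibiotic for full effect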
RN4220 kill – kills Staphylococcus aureus RN4220; S. aureus RN4220 growth, OD600, 16 h; inhibition, % (test concentration not listed); 330,000 tested, 0.33% active; in the data active = inhibition above about 85%;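 also: plate controls were untreated cells for no effect and reference antibiotic for full effect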
TcdB GH inh – inhibitors of Clostridioides difficile toxin B glycohydrolase; P18177; TcdB glycohydrolase enzymatic assay, plate reader; inhibition, % at 9.99 µM; 350,000 tested, 0.24% active; AID 652162; in the data active = inhibition above about 10%
Target sequence (P18177 whole entry, looked up): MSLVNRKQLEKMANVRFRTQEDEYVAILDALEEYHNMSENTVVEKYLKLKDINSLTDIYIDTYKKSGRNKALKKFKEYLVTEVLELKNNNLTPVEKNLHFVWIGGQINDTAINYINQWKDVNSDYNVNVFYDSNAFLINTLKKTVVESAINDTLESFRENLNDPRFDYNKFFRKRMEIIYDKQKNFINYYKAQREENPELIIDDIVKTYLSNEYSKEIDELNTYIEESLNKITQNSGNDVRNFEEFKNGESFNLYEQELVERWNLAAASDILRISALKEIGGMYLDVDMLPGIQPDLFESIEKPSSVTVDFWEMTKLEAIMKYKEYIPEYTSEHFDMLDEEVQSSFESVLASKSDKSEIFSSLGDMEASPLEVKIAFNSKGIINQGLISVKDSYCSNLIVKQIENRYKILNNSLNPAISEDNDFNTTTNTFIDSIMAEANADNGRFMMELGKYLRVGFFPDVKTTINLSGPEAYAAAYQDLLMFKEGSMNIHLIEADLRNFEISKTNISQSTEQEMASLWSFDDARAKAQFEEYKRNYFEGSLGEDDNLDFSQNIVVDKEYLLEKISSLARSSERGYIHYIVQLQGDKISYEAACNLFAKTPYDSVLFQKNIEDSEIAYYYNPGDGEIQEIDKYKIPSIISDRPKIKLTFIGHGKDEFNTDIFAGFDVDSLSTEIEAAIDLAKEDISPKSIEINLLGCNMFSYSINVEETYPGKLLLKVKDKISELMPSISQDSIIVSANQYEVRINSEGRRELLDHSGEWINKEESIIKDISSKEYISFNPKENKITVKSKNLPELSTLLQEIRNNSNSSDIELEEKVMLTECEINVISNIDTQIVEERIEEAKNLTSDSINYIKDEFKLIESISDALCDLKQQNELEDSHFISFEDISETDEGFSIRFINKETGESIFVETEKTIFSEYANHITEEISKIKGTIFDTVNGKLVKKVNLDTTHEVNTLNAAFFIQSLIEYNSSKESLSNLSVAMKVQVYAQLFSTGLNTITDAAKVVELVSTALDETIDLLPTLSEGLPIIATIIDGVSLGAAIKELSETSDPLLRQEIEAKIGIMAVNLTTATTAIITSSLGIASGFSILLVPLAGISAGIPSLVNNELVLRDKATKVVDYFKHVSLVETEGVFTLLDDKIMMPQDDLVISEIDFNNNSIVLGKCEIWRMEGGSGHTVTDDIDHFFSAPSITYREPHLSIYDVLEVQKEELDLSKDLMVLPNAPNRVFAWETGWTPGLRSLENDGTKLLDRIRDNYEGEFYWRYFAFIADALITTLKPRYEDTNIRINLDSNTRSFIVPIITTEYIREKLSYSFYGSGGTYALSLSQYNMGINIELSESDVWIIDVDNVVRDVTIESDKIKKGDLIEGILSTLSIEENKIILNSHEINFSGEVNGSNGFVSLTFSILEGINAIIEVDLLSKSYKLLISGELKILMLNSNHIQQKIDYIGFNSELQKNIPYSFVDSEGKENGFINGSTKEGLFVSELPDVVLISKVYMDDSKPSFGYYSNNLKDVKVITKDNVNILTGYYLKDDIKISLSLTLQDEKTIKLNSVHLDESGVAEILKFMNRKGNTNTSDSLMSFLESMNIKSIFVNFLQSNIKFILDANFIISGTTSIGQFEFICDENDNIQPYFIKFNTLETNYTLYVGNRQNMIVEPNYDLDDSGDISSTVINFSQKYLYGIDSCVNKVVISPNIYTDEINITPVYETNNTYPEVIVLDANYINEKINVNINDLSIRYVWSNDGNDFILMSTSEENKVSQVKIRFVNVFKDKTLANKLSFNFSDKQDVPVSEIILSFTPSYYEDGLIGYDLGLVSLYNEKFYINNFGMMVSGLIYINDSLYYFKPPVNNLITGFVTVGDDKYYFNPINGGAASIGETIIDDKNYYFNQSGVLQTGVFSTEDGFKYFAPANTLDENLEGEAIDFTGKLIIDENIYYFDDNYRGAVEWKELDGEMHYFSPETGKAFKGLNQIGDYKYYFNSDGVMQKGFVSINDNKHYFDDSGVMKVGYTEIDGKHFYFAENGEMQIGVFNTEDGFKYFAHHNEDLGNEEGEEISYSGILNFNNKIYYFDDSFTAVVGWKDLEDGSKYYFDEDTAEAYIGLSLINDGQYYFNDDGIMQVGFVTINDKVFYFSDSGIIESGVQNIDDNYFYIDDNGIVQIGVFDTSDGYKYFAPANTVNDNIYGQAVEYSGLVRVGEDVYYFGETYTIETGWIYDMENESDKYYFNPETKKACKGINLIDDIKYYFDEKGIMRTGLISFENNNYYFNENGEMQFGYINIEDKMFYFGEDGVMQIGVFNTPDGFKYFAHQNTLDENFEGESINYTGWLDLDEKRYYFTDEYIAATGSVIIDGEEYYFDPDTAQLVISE
Mtb hypoxia rep – inhibitors of hypoxia-regulated fluorescent reporter in Mycobacterium tuberculosis. M. tuberculosis hypoxia-regulated fluorescent reporter, fluorescence. fluorescence inhibition, % (test concentration not listed). 300,000 tested, 0.1% active. AID 1159583; in the data active = fluorescence inhibition mostly above about 23%, no sharp cut-off; inactive = mostly below about 17%
Yp Topo-I inh – inhibitors of Yersinia pestis topoisomerase I; Y. pestis Topo-I cleavage product accumulation, plate reader; activity, % at 10 µM; 360,000 tested, 0.064% active; in the data active = activity above about 50%, passing the limit was not always enough
BioA inh-2 – Mtb BioA enzyme inhibition; shares compounds with BioA inh-1; purified BioA enzyme, plate reader, dose response; max activity, %; 310 tested, under 10 active;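 also: top concentration of the dilution series was 10 µM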
HepG2 tox 2 – kills HepG2 cells; shares compounds with BioA inh-1; HepG2 cytotoxicity, plate reader; max activity, %; 310 tested, under 10 active; AID 651898
NIH3T3 tox 5 – NIH3T3 viability loss | shares compounds with BioA inh-1 | NIH3T3 cytotoxicity, plate reader | activity change, negative = cytotoxicity, % at 26 µM | 310 tested, under 10 active | AID 651900
Starred values were filed as active, the others as inactive; i = inactive; ? = inconclusive; · = not tested or not shown; [ ] = another dose, or the depositor's remark. Rows were chosen to be rich in hits. Some 0.75% of all compounds tested hit in one or more screens of this group. Unless noted, no rule for the calls is given here.

SMILES	BioA inh-1	Sa ugtP lethal	RN4220 kill	TcdB GH inh	Mtb hypoxia rep	Yp Topo-I inh	BioA inh-2	HepG2 tox 2	NIH3T3 tox 5
CCOc1ccc(C(=O)Nc2cc3c(cc2N2CCCC2)n(CC)c(=O)n3CC)cc1OCC	57*	-8	-1	0	1	-2	-10	-12	-14
CC1CN(C2CCCCC2)C(=O)C1CC(=O)NCc1ccccc1 (centres undefined)	·	5	5	·	5	·	·	·	·
COc1ccc(C(=O)Nc2cccc(NC(=O)c3cccs3)c2)cc1	59*	10	23	1	15	-6	-8	15	-2
CC(C)c1cc(CN2CCN(Cc3ccc(F)c(F)c3)C(CCO)C2)[nH]n1 (centres undefined)	3	-2	-1	10*	-5	-3	·	·	·
Cc1ccc(S(=O)(=O)NN=Cc2ccc(OS(=O)(=O)c3ccc(C)c([N+](=O)[O-])c3)cc2)cc1	·	-18	-11	·	·	·	·	·	·
Cc1cc(=O)oc2c(CN3CCCCC3)c(O)ccc12	·	·	·	1	·	3	·	·	·
CCOC(=O)c1ccc2c(c1)nc(SCc1cn3ccsc3n1)n2CC	53*	-4	2	·	-1	34	-7	11	-8
C[C@@H]1CN([C@@H](C)CO)C(=O)c2cc(C#Cc3cccnc3)cnc2O[C@H]1CN(C)S(C)(=O)=O	74*	·	·	0	·	·	6	i	1
Nc1nc(N)c2cc(Sc3ccc4ccccc4c3)ccc2n1	4	99*	100*	1	-11	-13	·	·	·
O=C(NN=Cc1ccco1)C1CC(=O)N(c2ccccc2)C1 (centres undefined)	·	7	0	·	8	·	·	·	·
C[C@H](CO)N1C[C@H](C)[C@@H](CN(C)Cc2ccc3c(c2)OCO3)Oc2ccc(NC(=O)Cn3cnnn3)cc2CC1=O	48*	·	·	-1	·	·	10	i	-9[23.5 µM]
CCOC(=O)c1c(NC(=O)CN2C(=O)NC3(CCCCC3C)C2=O)sc(C)c1CC (centres undefined)	1	3	2	0	8	6	·	·	·
Cc1cc(/C=C(/C#N)C(=O)Nc2ccccc2)c(C)n1-c1cccnc1	55*	-10	-7	0	8	1	-7	6	-1
CN(Cc1ccccc1)C(=O)CCS(=O)(=O)c1ccc2c(c1)NC(=O)CS2	41*	-3	-5	·	-7	16	8	18	8
CC1CN(C(C)CO)C(=O)c2cccc(NS(C)(=O)=O)c2OC1CN(C)Cc1ccc(Oc2ccccc2)cc1 (centres undefined)	·	5	5	·	8	·	·	·	·
COC(=O)[C@@H]1[C@@H](CO)[C@@H]2Cn3c(ccc(-c4ccccc4)c3=O)[C@@H]2N1Cc1cccc(F)c1	42*	·	·	0	·	·	5	i	-7
Cc1ccccc1C(=O)NN=Cc1ccc(OCC(=O)N2CCCCC2)cc1	·	11	4	·	11	·	·	·	·
COC(=O)C1C[C@@]2(O)C(O)C(O)C(O)CC2N1Cc1ccccc1OS(=O)(=O)c1ccc(C)cc1 (some centres undefined)	·	-6	-1	·	-7	·	·	·	·
CCn1c(=O)c(=O)n(CC)c2cc(S(=O)(=O)Nc3cc(C)ccc3C)ccc21	42*	4	1	0	-10	10	-11	-15	-16
C=CCn1c(SCc2c(C(=O)OC)sc(N)c2C(=O)OC)nnc1-c1ccc(Br)cc1	59*	11	-1	·	·	14	9	7	1
CCOC(=O)C1C2COc3ccccc3C2N2C(=O)N(c3ccc(F)cc3)C(=O)[C@]12C (some centres undefined)	·	3	6	·	8	·	·	·	·
COC(=O)c1c(C(=O)OC)c(-c2ccc(F)cc2)n2c1CS(=O)C2 (centres undefined)	60*	12	4	1	1	3	-7	-6	-5
N#Cc1ccc(-c2ccc3c(c2)[C@H]2[C@H](CCN2C(=O)c2ccc(F)cc2)[C@H](CO)N3)cc1	10	·	·	·	·	·	·	·	·
COc1ccc(C=NNC(=O)c2ccc(Cn3cc([N+](=O)[O-])cn3)o2)c(OC)c1C	·	4	1	·	·	·	·	·	·
CC(CCc1ccc2c(c1)OCO2)=NN=C(N)SC1CC(=O)N(c2ccccc2F)C1=O (centres undefined)	·	-2	7	·	·	·	·	·	·
SMILES	BioA inh-1	Sa ugtP lethal	RN4220 kill	TcdB GH inh	Mtb hypoxia rep	Yp Topo-I inh	BioA inh-2	HepG2 tox 2	NIH3T3 tox 5
COCCNC(=O)C[C@H]1CC[C@@H]2[C@@H](COc3ccc(NC(=O)Nc4cccc(F)c4)cc3C(=O)N2C)O1	55*	·	·	1	·	·	-9	i	-2[23.5 µM]
COCC(=O)N1CC[C@@H]2[C@@H](CO)N(C)c3ccc(-c4ccccc4)cc3[C@@H]21	·	·	·	13*	·	·	·	·	·
CSc1ccc(C=NN2CCN(Cc3ccccc3)CC2)cc1	·	7	3	·	2	·	·	·	·
CCCCc1nc(NCCO)c(C#N)c2c1CCCC2	1	11	13	1	-2	26	·	·	·
CC(/C=C/c1ccccc1)=NNC(N)=S	·	-1	6	·	·	·	·	·	·
Cc1cc(=O)[nH]c(NN=Cc2cccc(Br)c2)n1	·	3	4	·	10	·	·	·	·
COC(=O)c1c(C(=O)OC)c(-c2ccccc2)n2c1CS(=O)C2 (centres undefined)	73*	0	3	·	1	-2	-2	24	6
COc1cc(C(=O)Nc2cccnc2)cc(OC)c1OC	80*	6	2	2	9	5	-9	-14	-10
O=C(N[C@@H]1CC[C@H](CCn2cc(-c3cccnc3)nn2)O[C@@H]1CO)c1ccccc1F	60*	·	·	0	·	·	5	i	7
Cc1ccccc1Nc1ccc2nonc2c1[N+](=O)[O-]	-1	10	8	0	6	1	·	·	·
CC(=NNC(=O)c1c(Cl)c(C)nn1C)c1cccc(NC(=O)COc2ccc(Cl)cc2)c1	·	0	0	·	·	·	·	·	·
O=C(O)CN1C(=O)/C(=C\c2cc(Br)ccc2OCc2ccc([N+](=O)[O-])cc2)SC1=S	62*	-13	-4	-6	-4	2	5	?	?
N#Cc1ccc(-c2nc3cc(Cl)ccc3c(=O)n2O)cc1	1	-4	15	2	-13	1	·	·	·
COCCNC(=O)C[C@@H]1CC[C@@H]2[C@@H](COc3ccc(NC(=O)Nc4cccc(F)c4)cc3C(=O)N2C)O1	40*	·	·	0	·	·	8	i	2[23.5 µM]
CC(Oc1ccc2ccc(=O)oc2c1)C(=O)N1CCOCC1 (centres undefined)	66*	-2	-1	-9	9	-4	-10	10	-9
COc1ccc(Cl)cc1NC(=O)CC(C)=NNC(=O)CCc1ccccc1	·	6	6	·	11	·	·	·	·
